# Screening data (PubChem)
# Pol iota inh = inhibitors of human DNA polymerase iota; actives 1% (n = 390,000); Q9UNA4; Pol iota fluorescent replication assay, 10 min; Potency, µM (doses to about 115 µM), inactives show top-dose activity, negative = inhibition, usual class: inhibitors; further: potency means the concentration at half of the fitted maximal effect
# Target sequence (Q9UNA4 whole entry, looked up): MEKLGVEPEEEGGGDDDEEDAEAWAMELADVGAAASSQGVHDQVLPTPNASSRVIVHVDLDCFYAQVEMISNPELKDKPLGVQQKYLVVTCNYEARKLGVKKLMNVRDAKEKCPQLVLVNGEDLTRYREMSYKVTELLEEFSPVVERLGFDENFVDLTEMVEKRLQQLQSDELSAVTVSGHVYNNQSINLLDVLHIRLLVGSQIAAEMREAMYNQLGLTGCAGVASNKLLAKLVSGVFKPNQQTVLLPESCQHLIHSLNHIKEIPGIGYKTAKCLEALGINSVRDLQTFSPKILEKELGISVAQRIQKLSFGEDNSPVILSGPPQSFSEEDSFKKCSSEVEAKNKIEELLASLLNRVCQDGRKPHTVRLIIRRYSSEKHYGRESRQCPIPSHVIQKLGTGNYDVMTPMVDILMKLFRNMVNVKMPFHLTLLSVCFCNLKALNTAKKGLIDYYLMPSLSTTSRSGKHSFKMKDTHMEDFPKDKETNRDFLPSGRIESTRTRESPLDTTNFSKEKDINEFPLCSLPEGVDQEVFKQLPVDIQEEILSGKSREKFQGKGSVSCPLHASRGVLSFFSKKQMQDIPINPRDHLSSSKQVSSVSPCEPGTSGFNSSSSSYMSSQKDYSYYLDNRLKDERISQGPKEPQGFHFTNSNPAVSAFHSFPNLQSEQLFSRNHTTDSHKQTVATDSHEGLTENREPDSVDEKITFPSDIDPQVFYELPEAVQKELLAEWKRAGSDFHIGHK
#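 Pol iota at 10 nM preincubated 15 min with compounds at room temperature; reaction started with fluorescent substrate, 50 nM final. Fluorescence read kinetically at 0 and 10 min; buffer-only wells as negative control.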
# PI5P4Ka inh = inhibitors of human PI5P4K alpha; P48426; PI5P4Kalpha enzyme, ADP-Glo luminescence, 60 min; stronger effect = lower value; max response, %; actives 1.2% (n = 330,000); AID 652105; active means max response of -50% or lower; inconclusive means between -30% and -50%; inactive means -30% or higher; further: value at the top dose of about 77 µM; on the % scale 0 is the no-effect control and ±100 the full control effect
#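 Controls without substrate or without enzyme flank wells where PI5P4Kalpha converts substrate using 5 microM ATP (final). Incubation lasts 60 minutes at room temperature; ADP formed is read by ADP-Glo luminescence.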
# WRN inhibitor = inhibitors of human WRN helicase; Q14191; WRN helicase unwinding, fluorescent forked duplex, kinetic; Potency, µM (doses to about 114 µM), for the others: at the top dose activity change, negative = inhibition, actives largely listed as inhibitors; actives 0.46% (n = 360,000); AID 651768; further: potency means the concentration at half of the fitted maximal effect; on the % scale 0 is the no-effect control and ±100 the full control effect; nearly all actives have a fitted effect of over 55% in size
#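 Primary qHTS, 1536-well format. 20 nM WRN + compound, 15 min RT; start with 100 nM forked fluorophore/quencher duplex, 2 mM ATP (final); kinetic read ex 525/em 598 nm.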
# POLK inh = DNA polymerase kappa (human) inhibition | actives 0.53% (n = 400,000) | purified Pol kappa, fluorescent DNA synthesis assay, 10 min | Potency, µM (top dose mostly 107 µM), without a hit: at the top dose activity, negative = inhibition, usual class: inhibitors | Q9UBT6; further: potency means the concentration at half of the fitted maximal effect; on the % scale 0 is the no-effect control and ±100 the full control effect
#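 Fluorescent qHTS in 1536-well format: enzyme (10 nM) and compound sat 15 min at room temperature before 50 nM substrate (final) was added. Signal taken at 0 and 10 min; no-enzyme buffer wells were negative controls.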
# POLB inh = blocks human DNA polymerase beta activity | Pol beta primer extension/strand displacement, fluorescence kinetic | Potency, µM (titrated, usually from 114 µM), for inactives: top-dose activity change, negative = inhibition, hits mostly inhibitors | actives 1.3% (n = 340,000); further: potency means the concentration at half of the fitted maximal effect; on the % scale 0 is the no-effect control and ±100 the full control effect
#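 Reaction started by 50 nM substrate onto compound-treated Pol beta (10 nM, 15 min preincubation, room temperature); plates read at 0 min and 10 min. Normalized concentration-effect data fitted by four-parameter Hill equation.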
# POLH inh = blocks human DNA polymerase eta activity. recombinant Pol eta, fluorescent DNA replication assay. Potency, µM (top dose mostly 114 µM), for the others: top-dose activity change, negative = inhibition, usual class: inhibitors. AID 588591. Q9Y253. actives 1.2% (n = 390,000); further: potency means the concentration at half of the fitted maximal effect; on the % scale 0 is the no-effect control and ±100 the full control effect
#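 Fluorescent replication assay: 50 nM final substrate added after a 15 min room-temperature compound preincubation with 10 nM enzyme. Signal taken at 0 min and again at 10 min.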
# An asterisk follows results filed as active; ? = inconclusive; nt = no result given; ! = a repeat was not active; [ ] = dose if it differs, or a comment. Only some compounds are listed: those with a hit (about 2.8% of all), similar ones and a draw of the others. Unless noted, the call rests on the fitted dose curve; in most records, active means well fitted curve in the direction sought with a large enough effect; inconclusive means small, poorly fitted or top-dose-only effect, or another doubt; inactive means no such curve, though single readings can be large; an effect the other way counts as inactive or inconclusive.
SMILES,Pol iota inh,PI5P4Ka inh,WRN inhibitor,POLK inh,POLB inh,POLH inh
COc1cc2c(O)cc(C(=O)O)c(-c3cc(OC)c(OC)c(OC)c3)c2cc1OC,?,0,-2%[11.6 µM],8%,nt,89µM*
CCCCOc1ccc(C2OC34CCCCC3C(C#N)(C#N)C2(C#N)C(=N)O4)cc1 (stereo not drawn),16µM*,-25,?,-34%,1%,?
CCOc1ccc2[nH]c(=O)c(CN(Cc3nnnn3Cc3ccco3)C3CCCCC3)cc2c1,6%,1,-16%,-13%,20µM*,1%
C=CCNC(=S)NNC(=O)c1ccco1,43%,1,4%,-2%,7%,-2%
CC(=O)Nc1ccc2c(c1)C(=O)c1ccccc1C2=O,?,2,-16%,-25%,0%,4%
COc1cc(/C=C2/C=Cc3ccccc32)ccc1N(C)C,71µM*,nt,nt,?,nt,nt
COC(=O)/C=C/C(C)=C/C=C/C(C)=C/C=C/C=C(C)/C=C/C=C(C)/C=C/C(=O)O,nt,nt,nt,32µM*,nt,nt
COc1ccc(-c2ccc(Nc3ccc(C(=O)N4CCOCC4)cc3)nn2)cc1OC,?,-1,-18%,-42%,28µM*,-10%
COc1ccc(-c2nnc(SCC#CCO)o2)cc1OC,-7%,-56*,8%,-3%,1%,-5%
O=C(N/N=C/c1ccncc1)c1cc2c(ccc3ccccc32)o1,9%,-2,-7%,-2%,1%,?
Cc1ccc(Cn2c(C3CCCN3c3nc(C)cs3)nc3cc(C(F)(F)F)ccc32)cc1 (stereo not drawn),11%,-1,-5%,-6%,19%,-29%
C[n+]1ccc(/C=C/c2ccc(Br)cc2)cc1,?,-4,-16%,89µM*,-31%,-25%
CC(C)(C)C(=O)OCC(=O)C1CCC2C3CCC4=CC(=O)CCC4(C)C3CCC12C (stereo not drawn),nt,nt,nt,-8%[60.1 µM],nt,nt
COc1cc2ccc(=O)oc2cc1OCC(O)C(C)(C)O (stereo not drawn),?,-5,-5%,?,35µM*,-4%
CNC(=O)CSc1nc2nn(-c3ccccc3)c(=O)c-2c2n1CCCCC2,-14%[58.9 µM],nt,-12%,0%,36%,-7%
CSc1nc(N(CCO)CCO)c2sc3nc(-c4ccco4)c4c(c3c2n1)CCC4,1.8µM*,-89*,13µM*,10µM*,1.8µM*,1.1µM*
N#C/C(=C(/O)CCl)c1nc2c(s1)CCc1ccccc1-2,?,-27,?,-27%,?,35µM*
Cc1ccc2cc3c(N)c4c(C)ccc(C)c4nc3nc2c1,?,-4,-23%,-33%,25µM*,?
COc1ccc2c(c1)c(=O)oc1c(C)c(OCc3ccc(C(=O)O)cc3)ccc12,?,?,-10%,-4%,?,?
CC(C)NC(=O)C1(C)CSCC(=O)N1CCCn1ccnc1 (stereo not drawn),nt,-5,-3%,nt,nt,nt
COc1ccc(C(c2c(O)cc(C)n(Cc3ccco3)c2=O)N2CCN(c3ccccc3)CC2)cc1 (stereo not drawn),11%,nt,nt,-4%[60.1 µM],-1%,-15%
COC(=O)c1cc(C)nc2c1c(=O)nc(SCc1cccc(C)c1)n2C1CC1,-5%,nt,nt,-15%[60.1 µM],15%,-1%
CCCCN(CCCC)c1ccc(/C=C/c2ccnc3ccccc23)cc1,37%,nt,nt,3%,nt,nt
Oc1ccc2c(c1)OC(c1ccc(O)c(O)c1)C(O)C2 (stereo not drawn),nt,nt,nt,10µM*,nt,nt
CCOc1ccccc1C(=O)N1CCC(c2nc3ccccc3o2)CC1,16%,nt,nt,-4%,22%,-1%
SMILES,Pol iota inh,PI5P4Ka inh,WRN inhibitor,POLK inh,POLB inh,POLH inh
C=CCNCc1ccccc1[N+](=O)[O-],24%,2,0%,2%,nt,-14%
Cc1ccc(C)n1-c1ccc(-c2ccn[nH]2)cc1,86%,0,-11%,0%,22µM*,-12%
CC(C)(C)NC(=O)NC(=O)CSc1nnc(COc2ccccc2Cl)o1,1%,11,-11%,-4%,-2%,-16%
Nc1nc(Nc2cccc(Cl)c2)sc1C(=O)c1ccc(F)cc1,-22%,nt,nt,-7%[60.1 µM],-19%,?
COc1c(O)cc(O)cc1O,nt,nt,nt,25µM*,nt,nt
COC(=O)c1cc2c([nH]c1=O)CC(c1ccccc1)CC2=O (stereo not drawn),10%,nt,nt,6%,nt,nt
CCN(CC(=O)Nc1ccc2c(c1)OCCO2)C(=O)/C=C/c1cc(Br)ccc1OC,nt,3,4%,nt,nt,-24%
COc1ccc(NC(=O)c2ccc3c(SCC(=O)O)c4c(nc3c2)CCCC4)c(OC)c1,79µM*,-10,-9%[11.6 µM],?,40µM*!,-18%
Nn1cnnc1N/N=C/c1ccc(Cl)c([N+](=O)[O-])c1,3.2µM*,-9,-7%[57.1 µM],-6%,?,-10%
CC(=O)Nc1ccc2c(=O)n(-c3ccccc3)sc2c1,nt,-105*,-4%,nt,nt,-13%
NN1C(=O)/C(=C\c2ccco2)SC1=S,?,-15,-5%[11.6 µM],?,7.9µM*,-24%
N#CC1=C(N)n2c(s/c(=C\c3cccs3)c2=O)=C(C#N)C1c1cccs1 (stereo not drawn),?,-56*,-11%[11.6 µM],?,?,45µM*
O=C(/C=C/c1c(F)cccc1Cl)N1CCOCC1,18%,-30,5%,5%,32µM*,-19%
O=C1CCCc2c1sc1nc3n(c(=O)c21)CCCCC3,15%,2,2%,0%,29%,-12%
CCOC(=O)/C=C1\NC(=O)CS1,-5%,-1,4%,10%,-3%,-1%
O=C(Nc1ccccc1)c1nc[nH]c1C(=O)NCCN(CCNC(=O)c1[nH]cnc1C(=O)Nc1ccccc1)CCNC(=O)c1[nH]cnc1C(=O)Nc1ccccc1,79µM*,-8,-11%,-32%,nt,-9%
Cc1ccc(CNc2ccc(N3CCOCC3)cc2)s1,?,-5,3%,-1%,15%,5%
CC1(C#CC[N+]2(C)CCCCC2)CCC2C(O1)c1ccccc1OC2(C)C (stereo not drawn),40µM*,-2,4%,5%,0%,-10%
CC(=O)c1cccc(NC(=O)c2sc3nc4c(cc3c2N)CCCC4)c1,-5%,nt,nt,9%,?,79µM*
C[N+](C)(CCCCCI)c1ccc(/C=C/c2nc3ccccc3s2)cc1,79µM*,nt,nt,45µM*,nt,nt
O=C(Nc1nccs1)c1cc(-c2ccccc2)nc2ccccc12,143%,13,-20%,-9%,7%,-17%
